Data: PubChem BioAssay (NCATS)
Results filed as inconclusive are left out. A number with no mark means an inactive call. Activity calls are given as the source filed them. Calls come from the whole dose curve; as a rule, active = well fitted inhibition curve with a large enough effect; inconclusive = small, poorly fitted or top-dose-only effect; inactive = flat fitted curve, though single readings scatter.
% is set by controls: 0 for no effect and ±100 for the full control effect.

What follows are molecules tested against Glutathione peroxidase 1 (Homo sapiens) (UniProt P07203) (assay: Primary qHTS Assay for Inhibitors of Recombinant Selenoprotein Glutathione Peroxidase 1 (GPX1) (AID 1845191; note: nearly all actives have a fitted effect of over 65% in size)). Conditions: recombinant GPX1, GR-coupled NADPH fluorescence, 15 min; series mostly up to 27.7 µM; activity, negative = inhibition: at the top concentration.
Chain of Glutathione peroxidase 1 (Homo sapiens) (P07203 whole entry, looked up): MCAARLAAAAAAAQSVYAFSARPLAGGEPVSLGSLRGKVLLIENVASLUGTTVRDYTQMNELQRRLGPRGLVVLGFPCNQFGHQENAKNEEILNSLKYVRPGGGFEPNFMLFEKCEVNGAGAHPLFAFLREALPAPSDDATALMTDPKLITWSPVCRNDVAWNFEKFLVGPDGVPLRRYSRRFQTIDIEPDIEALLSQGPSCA
Procedure, shortened: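 GR-coupled assay: compounds preincubated 30 min at room temperature with GPX1, then reaction started with CHP; final 10 nM GPX1, 1 mM GSH, 0.5 mM CHP, 0.5 mM NADPH, 100 nM GR, 0.01% BSA, pH 7.5 Tris buffer. NADPH fluorescence (340/450 nm) read at 0 and 15 min.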
In the case of CCC(C)/C=C(C)/C=C/C1=CC2=C(Cl)C(=O)C(C)(OC(C)=O)C(=O)C2=CN1C(CCCN=C(N)N)C(=O)O (stereo not given), the “activity, negative = inhibition” value is reported as -14.3%.
In the case of CC1(C)CC[C@]2(C(=O)O[C@@H]3O[C@H](CO)[C@@H](O)[C@H](O)[C@H]3O)CC[C@]3(C)C(=CCC4[C@@]5(C)C[C@@H](O)[C@H](O)[C@@](C)(CO)C5[C@H](O)C[C@]43C)C2[C@@H]1O (stereo not given in full), the “activity, negative = inhibition” value is reported as 4.75% [at 15.3 µM].
With CNc1nc(C)nc(N[C@H]2CCC[C@@H](C(=O)NCc3ccc(C#N)cc3C(F)(F)F)C2)n1 the “outcome” value was “inactive [at 48.8 µM]”.
CC(=O)NC(Cc1c[nH]c2ccccc(=O)c12)C(=O)O (stereo not given) was tested, and the “activity, negative = inhibition” value was -12.6% [at 48.8 µM].
In the case of C[C@]1(O)CC[C@@H]2C(C(=O)O)=CO[C@@H](O[C@@H]3O[C@H](CO)[C@@H](O)[C@H](O)[C@H]3O)[C@@H]21, the “outcome” value is reported as “inactive”.
In the case of COc1cc(C(=O)OCC2=CCC3C(C(=O)O)=COC(O[C@@H]4O[C@H](CO)[C@@H](O)[C@H](O)[C@H]4O)C23)ccc1O (stereo not given in full), the “activity, negative = inhibition” value is reported as -5.74%.
For C=C[C@H]1[C@H](O[C@@H]2O[C@H](CO)[C@@H](O)[C@H](O)[C@H]2O)OC=C(C(=O)OC)[C@H]1CC=O, the “activity, negative = inhibition” value was 0.082%.
In the case of O=C(c1c2ccccc2cc2ccccc12)N1CCC(N2CCC[C@@H](C(=O)N3CCOCC3)C2)CC1, the “activity, negative = inhibition” value is reported as -28.3% [at 48.8 µM].
For CC1CCC2(NC1)OC1C(O)C3C4CCC5CC(O[C@@H]6O[C@H](CO)[C@@H](O)[C@H](O)[C@H]6O[C@@H]6O[C@@H](C)[C@H](O)[C@@H](O)[C@H]6O)CCC5(C)C4CCC3(C)C1C2C (stereo not given in full), the “activity, negative = inhibition” value was -5.29% [at 15.3 µM].
In the case of CC(CC(C)O[C@@H]1O[C@H](CO)[C@@H](O)[C@H](O)[C@H]1O)OC(=O)/C=C/c1ccc(O)cc1 (stereo not given in full), the “outcome” value is reported as “inactive”.
